Experimental data published in PubChem BioAssay (EPA / NIEHS).
Calls of active or inactive are those of the source. How the source made its calls: active means hit-call score of the fitted dose curve at least 0.9, where 1 is the maximum; inactive means score below 0.9.

Test: BSK_3C_SRB: Viability Assessment in the BioMAP Diversity Plus: 3C Assay (AID 2283023);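 further: fitted both ways against DMSO so a hit may be signal rise or drop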
Conditions: primary human endothelial cells (HUVEC)
How it was run: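 Cells were dosed with chemical, cultured 24 h, fixed with 10% TCA, stained with 0.1% SRB and read at 560 nm. Human umbilical vein endothelium was used; DMSO served as negative control and baseline.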

| Compound | AC50 | outcome |
| --- | --- | --- |
| NC(=O)c1nc(-c2cccc(-c3cc(F)ccc3OCC(F)(F)C(F)(F)F)c2)n[nH]1 | 31.9 µM (active) |  |
| O=C(Nc1ccc(Cl)cc1)Nc1ccc(Cl)c(Cl)c1 | 2.66 µM (active) |  |
| CC[C@H](NC(=O)c1cc(F)ccc1NS(=O)(=O)c1cccc2cccnc12)c1ccccc1 |  | inactive |
| O=C=NCCCCCCN=C=O |  | inactive |
| CN(C)C(=O)C1(N2CCCCC2)CCN(CC[C@@]2(c3ccc(Cl)c(Cl)c3)CN(C(=O)c3ccccc3)CCO2)CC1 | 7.1 µM (active) |  |
| CCCCOC(=O)CC(CC(=O)OCCCC)(OC(C)=O)C(=O)OCCCC |  | inactive |
| Clc1ccccc1C(c1ccccc1)(c1ccccc1)n1ccnc1 | 11.9 µM (active) |  |
| Cc1occc1C(=O)Nc1ccc(C(=O)N2CCC(F)(F)/C(=C\C(=O)N3CCC(N4CCCCC4)CC3)c3ccccc32)cc1 | 11.5 µM (active) |  |
| Cc1cn([C@H]2C[C@H](N=[N+]=[N-])[C@@H](CO)O2)c(=O)[nH]c1=O |  | inactive |
| Oc1ccc2ccccc2c1 |  | inactive |
| COc1ccc2cc(S(=O)(=O)N[C@H](CC(=O)N[C@H](Cc3ccc(CN4[C@H](C)CCC[C@@H]4C)cc3)C(=O)N(C)C(C)C)c3ccc4c(c3)OCO4)ccc2c1 | 20.8 µM (active) |  |
| CCCCCCCCCC(=O)O |  | inactive |
| CC(C)(C)c1csc(-c2cc3cc(OCc4ccccc4CC(=O)O)ccc3o2)n1 | 21.5 µM (active) |  |
| CC(C)(C)c1cc(/C=C2\SC(N)=NC2=O)cc(C(C)(C)C)c1O | 29.1 µM (active) |  |
| CCOC(=O)O[C@H](C)OC(=O)c1ccc2c(c1)cc(C(=O)NC1CCN(C(C)C)CC1)n2Cc1cc(-c2ccc(Cl)s2)on1 | 5.03 µM (active) |  |
